Laboratory results as given in PubChem BioAssay AID1159580 (chemical genetic matrix, 2015).
Several values for one entry are separate records, joined by “and”; a condition that tells them apart may be missing. Equal entries are not always repeated. Out of some 5,500 compounds screened, about 2,000 (36%) were called active. Not shown: some 18% with an inconclusive outcome. Cut-off read from the data, not from the text of the source: active = normalized growth mostly below about 0.91 (no sharp cut-off); inconclusive = no clear call, values can overlap the other calls; inactive = mostly above about 0.92. This is one part of the list.

Test: chemical genetic growth profiling, strain panel (AID 1159580);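 note: tested at 20 µM; growth read once vehicle control cultures reached saturation at 30 °C; 1 = growth at the plate median or of vehicle wells; lower values mean less growth of the strain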
Settings: S. cerevisiae deletion strains, growth OD

Measured: normalized growth

Cc1ccc2c(c1)CC[C@H]1CC(=O)CC[C@]21C
inactive: locus YAL013W, strain DEP1, hits give low values 1.01 | locus YAL021C, strain ccr4, hits give low values 0.991 | locus YAL026C, strain drs2, hits give low values 1.01 | locus YAL030W, strain snc1, hits give low values 1.01 | locus YBL061C, strain skt5, hits give low values 1 | locus YBR009C, strain hhf1, hits give low values 1 | locus YBR021W, strain FUR4, hits give low values 0.971 | locus YBR023C, strain chs3, hits give low values 0.998 | locus YBR171W, strain sec66, hits give low values 0.992 | locus YBR229C, strain ROT2, hits give low values 0.997 | locus YBR231C, strain swc5, hits give low values 1.01 | locus YBR279W, strain paf1, hits give low values 1.01 | locus YCL011C, strain gbp2, hits give low values 0.995 | locus YCL016C, strain dcc1, hits give low values 1.01 | locus YCL029C, strain bik1, hits give low values 0.991 | locus YCL069W, strain vba3, hits give low values 0.995 | locus YCR088W, strain abp1, hits give low values 0.998 | locus YDL005C, strain med2, hits give low values 1.01 | locus YDL035C, strain GPR1, hits give low values 0.973 | locus YDL040C, strain nat1, hits give low values 1 | locus YDL074C, strain BRE1, hits give low values 0.971 | locus YDL101C, strain DUN1, hits give low values 1.01 | locus YDL134C, strain PPH21, hits give low values 1 | locus YDL185W, strain tfp1, hits give low values 0.983 | locus YDL192W, strain arf1, hits give low values 0.974 | locus YDR001C, strain nth1, hits give low values 0.998 | locus YDR069C, strain doa4, hits give low values 1.01 | locus YDR101C, strain arx1, hits give low values 0.97 | locus YDR137W, strain rgp1, hits give low values 0.956 | locus YDR150W, strain NUM1, hits give low values 1 | locus YDR159W, strain sac3, hits give low values 1.01 | locus YDR162C, strain NBP2, hits give low values 0.974 | locus YDR195W, strain ref2 1.05 | locus YDR297W, strain sur2, hits give low values 0.991 | locus YDR318W, strain mcm21, hits give low values 0.972 | locus YDR334W, strain swr1, hits give low values 1.01 | locus YDR335W, strain msn5, hits give low values 1 | locus YDR388W, hits give low values 0.979 | locus YDR392W, strain spt3, hits give low values 0.983 | locus YDR502C, strain sam2, hits give low values 0.968 | locus YEL003W, strain gim4, hits give low values 0.991 | locus YEL037C, strain rad23, hits give low values 1.01 | locus YEL061C, strain CIN8 (second series), hits give low values 0.993 | locus YEL061C, strain CIN8, hits give low values 1 | locus YER015W, strain faa2, hits give low values 1.01 | locus YER016W, strain bim1, hits give low values 1 | locus YER110C, hits give low values 0.966 | locus YER111C, strain swi4, hits give low values 0.991 | locus YER155C, strain BEM2 (second series), hits give low values 0.978 | locus YER155C, strain BEM2, hits give low values 0.997 | locus YER167W, strain BCK2, hits give low values 0.991 | locus YFR010W, strain ubp6, hits give low values 1.01 | locus YGL078C, strain dbp3, hits give low values 0.989 | locus YGL086W, strain mad1, hits give low values 0.981 | locus YGL167C, strain pmr1, hits give low values 0.998 | locus YGL173C, strain kem1, hits give low values 0.982 | locus YGL227W, strain vid30, hits give low values 1 | locus YGL240W, strain doc1, hits give low values 0.987 | locus YGL248W, strain PDE1, hits give low values 0.993 | locus YGL253W, strain hxk2, hits give low values 1 | locus YGR078C, strain PAC10, hits give low values 0.982 | locus YGR135W, strain pre9, hits give low values 0.959 | locus YGR229C, strain SMI1, hits give low values 1.01 | locus YGR252W, strain gcn5, hits give low values 0.881 | locus YHR013C, strain ard1, hits give low values 1.02 | locus YHR027C, strain rpn1, hits give low values 1.01 | locus YHR030C, strain SLT2, hits give low values 0.996 and 0.98 | locus YHR079C, strain IRE1 (second series), hits give low values 0.969 | locus YHR079C, strain IRE1, hits give low values 0.973 | locus YHR094C, strain hxt1, hits give low values 0.995 | locus YHR129C, strain ARP1, hits give low values 0.996 | locus YHR142W, strain chs7, hits give low values 0.985 | locus YHR200W, strain rpn10, hits give low values 0.979 | locus YIL066C, strain RNR3, hits give low values 0.993 | locus YIL073C, strain SPO22, hits give low values 0.965 | locus YIL125W, strain kgd1, hits give low values 0.999 | locus YIR030C, strain dcg1, hits give low values 0.974 | locus YJL092W, strain hpr5, hits give low values 1 | locus YJL095W, strain BCK1 (second series), hits give low values 1.01 | locus YJL095W, strain BCK1, hits give low values 0.967 and 0.983 | locus YJL115W, strain asf1, hits give low values 1.01 | locus YJL129C, strain trk1, hits give low values 1 | locus YJL134W, strain LCB3, hits give low values 0.997 | locus YJL154C, strain vps35, hits give low values 0.993 | locus YJL164C, strain tpk1, hits give low values 0.992 | locus YJL166W, strain qcr8, hits give low values 0.995 | locus YJL168C, strain set2, hits give low values 0.971 | locus YJL187C, strain SWE1 (second series), hits give low values 1.01 | locus YJR043C, strain POL32, hits give low values 0.967 | locus YJR066W, strain TOR1, hits give low values 0.897 | locus YJR075W, strain HOC1, hits give low values 1
